Compound activity from PubChem BioAssay.
CYP2C19 act: increases human CYP2C19 enzyme activity; P33261; recombinant CYP2C19, luciferin-H EGE luminescence; active compounds read high; 0 = fully inhibited enzyme, 1 = untreated enzyme; activation factor at 5 µM; 96,000 tested, under 10 active; AID 1025;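 active = activation factor of at least 2 at 5 µM in the primary screen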;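 also: 0 = wells with 2.5 mM tranylcypromine and 1 = vehicle-only wells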
Cav32 inh: inhibitors of human Cav3.2 T-type calcium channel; B-score at 10 µM; 100,000 compounds, 4% hits; AID 449739; Cav3.2-expressing cells, Fluo-4 calcium fluorescence FDSS; active compounds read low;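 active = single-dose well whose peak fluorescence ratio is a statistical outlier from its plate by either plate-standardised score or position-corrected B-score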
Target sequence (O95180 whole entry, looked up): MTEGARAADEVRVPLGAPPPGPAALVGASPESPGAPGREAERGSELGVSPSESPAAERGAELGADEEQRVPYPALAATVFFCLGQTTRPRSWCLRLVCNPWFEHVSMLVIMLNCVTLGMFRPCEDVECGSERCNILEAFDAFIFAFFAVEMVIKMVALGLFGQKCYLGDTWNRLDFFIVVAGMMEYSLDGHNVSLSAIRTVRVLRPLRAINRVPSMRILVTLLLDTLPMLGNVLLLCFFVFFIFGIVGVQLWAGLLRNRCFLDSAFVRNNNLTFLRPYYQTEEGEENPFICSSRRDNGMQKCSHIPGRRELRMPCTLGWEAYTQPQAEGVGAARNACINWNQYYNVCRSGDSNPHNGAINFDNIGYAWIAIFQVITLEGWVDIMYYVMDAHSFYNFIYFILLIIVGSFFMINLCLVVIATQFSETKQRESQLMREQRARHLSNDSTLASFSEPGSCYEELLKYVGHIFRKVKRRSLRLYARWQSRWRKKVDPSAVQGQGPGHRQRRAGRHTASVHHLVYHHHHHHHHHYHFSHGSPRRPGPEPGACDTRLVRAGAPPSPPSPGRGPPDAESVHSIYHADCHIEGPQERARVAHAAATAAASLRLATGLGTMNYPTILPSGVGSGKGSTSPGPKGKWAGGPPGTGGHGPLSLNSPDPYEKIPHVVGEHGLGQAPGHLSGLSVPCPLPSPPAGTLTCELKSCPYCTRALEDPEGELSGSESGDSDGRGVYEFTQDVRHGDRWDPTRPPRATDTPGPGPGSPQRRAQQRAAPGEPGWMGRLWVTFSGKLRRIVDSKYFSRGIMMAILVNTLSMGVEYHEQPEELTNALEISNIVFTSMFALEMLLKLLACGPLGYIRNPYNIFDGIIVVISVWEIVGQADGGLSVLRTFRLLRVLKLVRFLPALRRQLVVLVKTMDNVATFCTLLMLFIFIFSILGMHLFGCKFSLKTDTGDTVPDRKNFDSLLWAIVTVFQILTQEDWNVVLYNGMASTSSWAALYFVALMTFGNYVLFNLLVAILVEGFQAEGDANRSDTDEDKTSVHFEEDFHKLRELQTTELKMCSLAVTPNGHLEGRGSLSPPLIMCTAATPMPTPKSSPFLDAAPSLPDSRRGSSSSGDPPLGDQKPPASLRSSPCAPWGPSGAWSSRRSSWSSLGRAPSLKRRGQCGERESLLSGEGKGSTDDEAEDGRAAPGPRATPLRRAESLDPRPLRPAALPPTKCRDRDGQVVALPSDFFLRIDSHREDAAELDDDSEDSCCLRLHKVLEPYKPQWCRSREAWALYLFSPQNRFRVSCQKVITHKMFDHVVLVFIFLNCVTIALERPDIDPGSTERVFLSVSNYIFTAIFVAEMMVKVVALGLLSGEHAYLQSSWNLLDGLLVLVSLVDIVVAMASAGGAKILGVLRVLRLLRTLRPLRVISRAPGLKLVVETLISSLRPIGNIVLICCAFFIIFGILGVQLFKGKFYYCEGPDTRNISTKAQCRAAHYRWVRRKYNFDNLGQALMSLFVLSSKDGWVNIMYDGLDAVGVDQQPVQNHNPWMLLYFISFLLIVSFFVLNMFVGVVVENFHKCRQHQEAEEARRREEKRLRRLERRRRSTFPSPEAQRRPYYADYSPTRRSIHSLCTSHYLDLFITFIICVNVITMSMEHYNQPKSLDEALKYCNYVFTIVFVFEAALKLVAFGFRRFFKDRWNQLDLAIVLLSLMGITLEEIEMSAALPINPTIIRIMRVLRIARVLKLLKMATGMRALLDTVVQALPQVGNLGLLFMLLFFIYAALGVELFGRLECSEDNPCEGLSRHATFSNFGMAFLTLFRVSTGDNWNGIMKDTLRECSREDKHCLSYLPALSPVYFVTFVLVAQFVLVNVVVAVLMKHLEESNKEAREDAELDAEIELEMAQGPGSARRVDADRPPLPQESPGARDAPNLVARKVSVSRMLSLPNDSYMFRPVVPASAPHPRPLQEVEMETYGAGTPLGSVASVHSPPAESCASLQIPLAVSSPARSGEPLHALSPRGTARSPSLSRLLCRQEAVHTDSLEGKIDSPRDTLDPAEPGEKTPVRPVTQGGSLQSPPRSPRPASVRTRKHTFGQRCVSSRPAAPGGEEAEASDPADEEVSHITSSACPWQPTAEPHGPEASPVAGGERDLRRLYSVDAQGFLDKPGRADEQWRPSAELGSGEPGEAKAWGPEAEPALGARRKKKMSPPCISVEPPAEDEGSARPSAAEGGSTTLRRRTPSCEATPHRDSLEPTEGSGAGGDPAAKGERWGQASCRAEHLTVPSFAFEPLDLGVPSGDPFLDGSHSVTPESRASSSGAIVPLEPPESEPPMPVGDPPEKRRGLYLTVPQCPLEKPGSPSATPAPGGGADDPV
CYP2C9 act: activators of human CYP2C9. P11712. recombinant CYP2C9, luciferin-H conversion, luminescence; active compounds read high; factor 1 = untreated enzyme, 0 = blocked. activation factor at 5 µM. 96,000 compounds, 1.4% hits;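 active = activation factor of 2 or more for CYP2C9 at a 5 µM dose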;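 also: 0 = sulfaphenazole-blocked wells and 1 = vehicle-only wells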
CYP2C19 inh: human CYP2C19 inhibition; inhibition, % at 5 µM; 96,000 compounds, 21% hits; CYP2C19 Supersomes, luciferin-H EGE luminescence, 30 min; P33261;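 active = CYP2C19 inhibition above a set limit at 5 µM in the primary screen, cut at about 50% in these data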;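 also: plate controls were negative control wells for no effect and 2.5 mM tranylcypromine positive control for full effect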
CYP2C9 inh: inhibitors of human CYP2C9; inhibition, % at 5 µM; 96,000 compounds, 20% hits; P11712; CYP2C9 Supersomes, luciferin-H conversion, luminescence;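 active = blocking of liver enzyme CYP2C9 beyond about 50% at 5 µM, limit read from the data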
The depositor's hits bear a star; nt = no result given. Shown are actives, neighbours in structure and some others; about 27% of the full set was active somewhere.

SMILES	CYP2C19 act	Cav32 inh	CYP2C9 act	CYP2C19 inh	CYP2C9 inh
c1ccc(N2CCN(Cc3cn4cccnc4n3)CC2)cc1	0.7	-0.65	1.1	33	-14
Cc1cc(Cl)cc(Br)c1OCCCN1C(=O)NC(C)(C)C1=O	0.1	-1.8	0.6	90*	39
Cc1onc(-c2ccccc2)c1C(=O)N1CCCc2ccccc21	0.3	0.79	0.8	69*	22
CCc1nnc(NC(=O)c2ccncc2)s1	0.9	0.11	0.7	11	27
Cc1nc(Cc2nnc(SCc3nc(N)nc(Nc4ccccc4C)n3)o2)cs1	0.7	0.27	0.5	30	51*
CCC(C)n1cnc2c(c1=O)c1nc3ccccc3nc1n2-c1ccc2c(c1)OCCO2 (stereo unspecified)	0.9	nt	0.7	10	30
COc1ccccc1CNC(=O)C(CCSC)NC(=O)C1CCC(C)CC1 (stereo unspecified)	0.8	-0.15	0.8	18	20
Cc1ccc(S(=O)(=O)NC(C(=O)OCC(=O)NC(=O)c2cccn2C)C(C)C)cc1 (stereo unspecified)	0.4	0.021	0.8	59*	17
CCN(CC)C(=O)CC(c1ccc(N(C)C)cc1)c1c(O)cc(OC)cc1OC (stereo unspecified)	nt	0.19	nt	nt	nt
CS(=O)(=O)N(Cc1ccc(Cl)cc1)c1ccc(C(=O)Nc2cccnc2)cc1	0	-0.49	0.2	95*	84*
CCCC1(CCC)NC(=O)N(CC(=O)N2CCN(C(=O)c3ccco3)CC2)C1=O	1.1	0.44	0.8	-12	20
O=C(CSc1nnc(-c2ccc(Br)cc2)o1)N1CCN(C(=O)c2ccco2)CC1	0.9	0.26	0.9	8	11
CCOc1ccccc1N1Cc2cc(C)c(C)cc2C1	0.5	-0.0019	0.8	54*	23
COc1ccc([C@H]2/C=C\CN(C(=O)c3ccccc3)[C@@H](C)C(=O)N2Cc2ccc(F)cc2)cc1	nt	-0.88	nt	nt	nt
N#CC1=C2SCCN2C(=O)C(C#N)C12CCCCC2 (stereo unspecified)	0.5	0.11	0.6	45	36
C=CCOn1c(=O)c(=O)n(OCc2ccccc2)c2ccccc21	0	1	1	97*	-4
Cc1cccc(N2CCN(C(=O)c3ccc(Cl)c(S(=O)(=O)NCc4ccco4)c3)CC2)c1C	0.7	nt	0.2	32	76*
Cc1ccc(CN(c2ccc(C(=O)NCc3ccccn3)cc2)S(C)(=O)=O)cc1	0.7	0.81	0.8	32	25
CC(C)NC(=O)COC(=O)c1ccccc1Oc1ccccc1	0.1	-0.89	0.3	87*	72*
O=C(CSc1nnc(SCC(=O)NCc2ccc3c(c2)OCO3)s1)NCc1ccc2c(c1)OCO2	1	0.27	1	-1	3
CC(=O)Nc1ccc(S(=O)(=O)Nc2ccc(N3CCOCC3)cc2)cc1	0.1	1.2	0.6	90*	40
CSc1ccc(CNc2ccccc2)cc1	0.1	-1.3	0.9	92*	9
CCOC(=O)c1[nH]c2c(c1C)C(=O)CC(c1ccco1)C2 (stereo unspecified)	0.8	-2	0.4	19	60*
COc1ccc(CCNC(=O)c2cc3sc(Cl)cc3n2C)cc1OC	0.3	nt	0.3	69*	74*
CCO[C@@H]1OC(C(=O)O)=C[C@H](C)[C@H]1CCCO	nt	0.055	nt	nt	nt
SMILES	CYP2C19 act	Cav32 inh	CYP2C9 act	CYP2C19 inh	CYP2C9 inh
CN(C)CCNS(=O)(=O)c1ccc(Cl)cc1	nt	0.62	nt	nt	nt
N#CCC(CNc1ncc(C(F)(F)F)cc1Cl)OC(=O)c1c(F)cccc1F (stereo unspecified)	nt	-3.7*	nt	nt	nt
CCOC(=O)c1cn(-c2nc(-c3ccc(Cl)cc3)cs2)c2c(F)c(N3CC(C)OC(C)C3)c(F)cc2c1=O (stereo unspecified)	1.1	0.3	0.9	-6	6
Cc1occc1-c1nc(-c2ccncc2)no1	0	1.1	0.3	98*	68*
O=c1oc(-c2cccs2)nc2c1cnn2-c1ccccc1	1.1	-0.24	0.9	-15	7
CC1(C)CC(=O)c2c(oc3cc(O)c(O)cc23)C1	1	0.29	3.2*	2	-216
CC(=O)NCCCc1c[nH]c2ccc(Cl)cc12	0.2	-0.43	0.5	80*	47
CC(Oc1ccc(Cl)cc1Cl)C(=O)N/N=C1\CCCc2ccccc21 (stereo unspecified)	0.6	-0.064	0.4	43	60*
COC(=O)c1sc(NC(=O)c2cnccn2)c(C(=O)OC)c1C	nt	-0.17	nt	nt	nt
O=C(CC1COc2ccccc2O1)NC1CCCCC1 (stereo unspecified)	0.6	0.049	1.9	44	-91
COc1cc(Cn2c(=O)oc3ccc(C)cc32)ccc1OC(C)C	nt	-3.5	nt	nt	nt
Cc1nc(C)c(C(=O)C2=C(O)C(=O)N(CCCN(C)C)C2c2ccco2)s1 (stereo unspecified)	0.9	nt	0.7	7	28
Cc1nc2cc(NC(=O)COc3ccc(C#N)cc3)ccc2n1-c1ccccc1	0.8	1.2	0.6	23	38
CC1=C(C(=O)OCC(Br)(Br)Br)C(c2cccc([N+](=O)[O-])c2)NC(=O)N1CCCC(=O)O (stereo unspecified)	nt	-1	nt	nt	nt
CCOC(=O)CSc1nnc(-c2cccc(Cl)c2)n1CC	0.5	nt	0.9	52*	7
Cn1cccc1/C=C1\CCC/C(=C\c2cccn2C)C1=O	0.6	-13*	1.4	39	-42
c1ccc(-n2c(-c3ccco3)nnc2-c2ccco2)cc1	1.1	0.73	0.8	-15	16
CCCCN(CC)C(=O)c1ccc(Cl)c(Cl)c1	0.2	-2.7	1	84*	1
CC(C)=CCOc1ccc([C@@H]2COc3c(ccc4c3C=CC(C)(C)O4)C2)c(O)c1	nt	0.33	nt	nt	nt
O=C(CCCN1C(=O)c2ccccc2C1=O)NCC1CCCO1 (stereo unspecified)	1	-0.31	1	-3	-2
CCCCn1cnc2cc(NCc3ccncc3)ccc21	0.4	0.63	0.4	56*	62*
CCC(Sc1nc2ccccc2s1)C(=O)Nc1nnc(C)s1 (stereo unspecified)	0.7	-0.39	0.3	27	67*
O=S(=O)(Nc1ccc2c(c1)OCCO2)c1cnc[nH]1	0.9	-0.17	0.2	12	78*
C=CC[N+](C)(C)C/C(Cl)=C(\Cl)c1ccccc1	1.1	0.36	0.5	-14	55*
COc1ccc(N2CCN(C(=O)C3CCC(Cn4c(=S)[nH]c5ccccc5c4=O)CC3)CC2)cc1 (stereo unspecified)	0.2	-3.8	0.2	83*	81*
